Results as given in PubChem BioAssay (NCI).
The panel holds about 83,000 compounds, 20% with a hit somewhere; the sample as a whole holds those more often.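 Assay: single dose, 48 h. Readout: percent growth (0 = no net growth; negative = cell death). Active: <10.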 The source made the active and inactive calls.

The molecules below were run on SK-OV-3 ovarian (assay: NCI-60 one-dose screen, 48 h (100 = growth as untreated, 0 = no growth, -100 = all killed)). Details: 10 µM unless noted.
Experimental: Growth inhibition of the SK-OV-3 human tumor cell line is measured as a screen for anti-cancer activity. Cells are grown in 96 well plates and exposed to the test compound for 48 hours. Compounds are tested at a single concentration, which is 10^-5 M for most compounds. The reported endpoint is percent growth (GI% or GIPRCNT), where numbers from 0 - 100% represent growth inhibition, and numbers from -100% - 0 represent cell death. For example, a value of 40 represents 60% growth inhibition. A value of 0 means no net growth occurred over the course of the experiment. A value of -40 indicates 40% of cells at the beginning of the experiment died by the end of the experiment. A value of -100 means all cells are dead at the end of the experiment.
NCI-60 Human Tumor Cell Lines Screen was performed using the standard one-dose NCI protocol, which is described in more detail at https://dtp.cancer.gov/discovery_development/nci-60/default.htm.
Compounds with GIPRCNT values below 10 were considered active. Activity score was based on GIPRCNT using the following formula: […]
Score is 0 for GIPRCNT values of 100 or above, 50 for GIPRCNT values of 0, and 100 for GIPRCNT values of -100.
In the case of Cc1ccc(-c2nc(Nc3ccccc3S(N)(=O)=O)c3ccccc3n2)cc1, the growth is reported as 91.4% (inactive). CN(C)CCn1c2ccccc2c2nc3cc4ccccc4cc3nc21 was tested, and the growth was 45.5% (inactive). In the case of C#CCOc1ccc(/C=N/Nc2nc(-c3cc4cc(Br)ccc4oc3=O)cs2)cc1OC, the growth is reported as 25.7% (inactive). O=C(/C=C/c1cccc(OCc2ccc(F)cc2)c1)c1nc2ccccc2[nH]1 was tested, and the growth was 92.9% (inactive). COc1ccc2oc3c4[nH]c5ccccc5c4c4c(c3c2c1)C(=O)N(C(=O)OC(C)(C)C)C4=O was tested, and the growth was -25.3% (active). For CCCSc1nc(NCCc2c[nH]c3ccccc23)c(C#N)c(-c2ccc(F)cc2)n1, the growth was 72.3% (inactive). For O=C(/C=C/c1ccc(-c2ccccc2)cc1)c1nc2ccccc2n1Cc1ccc(Br)cc1, the growth was 85.3% (inactive). For COc1ccc(-c2nc3cc(C)ccc3n2CC(=O)N=Nc2c(O)[nH]c3ccc(Cl)cc23)cc1, the growth was 13.7% (inactive). COc1ccc(/C=C/c2n(Cc3ccc4ccccc4c3)c3ccccc3[n+]2Cc2ccc3ccccc3c2)cc1 was tested, and the growth was -95.7% (active). With COc1ccc(NC(=O)Cn2c3c(sc2=O)[C@H]2[C@@H](O)[C@@H](O)[C@H](O)[C@@H]2CS3)cc1 the growth was 107% (inactive). With CC1(C)CC[C@]2(C(=O)O)CC[C@]3(C)C(=CCC4[C@@]5(C)C[C@@H](O)[C@@H]6OC(c7ccccc7Br)OC[C@@]6(C)C5CC[C@]43C)C2C1 (stereo not given in full) the growth was 40.2% (inactive). NS(=O)(=O)c1ccc(-n2cc(-c3cccc(NC(=O)c4cc(Cl)cc(Cl)c4)c3)nn2)cc1 was tested, and the growth was 90.2% (inactive). With COc1cc2c(c(OC)c1OC)C(=O)CC(c1cccc(NC(=O)c3cc(NC(=O)[C@H](CO)NC(=O)OC(C)(C)C)ccc3Cl)c1)O2 (stereo not given in full) the growth was 81.7% (inactive). For COC(=O)/C=C/c1cccc2c1C(=O)NC(C)(c1cc3ccccc3oc1=O)N2 (stereo not given), the growth was 41.7% (inactive). In the case of C#CCOc1cc(N(CC)CC)ccc1C(C(=O)NC(C)(C)C)N(C(=O)C1CCc2cc(F)ccc2O1)c1ccc(Br)cc1 (stereo not given), the growth is reported as 95.3% (inactive). In the case of COC1=C[C@]23CCC(=O)N2CCc2cc4c(cc2[C@@H]3[C@@H]1OC(=O)[C@H](C)O)OCO4, the growth is reported as 23.5% (inactive). With O=C(O)c1ccc(-c2ccc(/C=N/NC(=O)c3[nH]c4ccc(Br)cc4c3-c3ccccc3)o2)cc1 the growth was 41.1% (inactive). COc1ccc(C(=O)/C=C/c2ccc(OCc3ccc(F)cc3)c(OC)c2)cc1OC was tested, and the growth was 40.2% (inactive). In the case of CN(C)c1nc(NCCNS(=O)(=O)c2ccc(C3=Nc4c(N)nc(N)nc4NC(c4ccc(C(F)(F)F)cc4)C3)cc2)nc(Nc2ccc(F)cc2)n1 (stereo not given), the growth is reported as 49.8% (inactive). For O=C(/C=C/c1cccc(OCc2ccccc2)c1)c1nc2ccccc2[nH]1, the growth was 87.8% (inactive). For COc1ccc(NC(=O)Nc2ccc(OCc3ccc(F)cc3)cc2)cc1, the growth was 76.2% (inactive). With Cn1cc(-c2cc(N)n3nc(-c4cn(C)c5ccc(Cl)cc45)cc3n2)c2ccccc21 the growth was 105% (inactive). In the case of CN(C)c1nc(NCCNS(=O)(=O)c2ccc(C3=Nc4c(N)nc(N)nc4NC(c4ccc(Cl)cc4)C3)cc2)nc(Nc2ccc(F)cc2)n1 (stereo not given), the growth is reported as 90.3% (inactive). In the case of COc1cc2oc(-c3cccc(C(=O)Nc4ccc(Cl)cc4)c3)cc(=O)c2c(OCCNC(=O)[C@H](CCC(=O)OC(C)(C)C)NC(=O)OC(C)(C)C)c1OC, the growth is reported as 102% (inactive). With CSc1ccc(C(=O)Nc2ccc3nnn(/C(C#N)=C/c4ccccn4)c3c2)cc1 the growth was 64.4% (inactive). With CCN(CC)c1ccnc(CNCCSC(c2ccccc2)(c2ccccc2)c2ccc(C)cc2)c1 the growth was -87.4% (active). COc1c(F)ccc(C(=O)Nc2ccc3nc(NC(=O)C4CCCN(S(=O)(=O)c5ccc(Br)s5)C4)sc3c2)c1F (stereo not given) was tested, and the growth was 109% (inactive). In the case of CC(=O)c1cccc(NC(=O)CCC(=O)NS(=O)(=O)c2ccc(C)cc2)c1, the growth is reported as 99.6% (inactive). With CC1=C(C(=O)OCc2ccccc2)C(c2c(O)cc(O)cc2O)n2c(nc3ccccc32)N1 (stereo not given) the growth was 44.4% (inactive). C/C(=N\N=C\c1cc([N+](=O)[O-])ccc1Cl)c1ccc2c(c1)Nc1ccccc1S2 was tested, and the growth was 40.4% (inactive). In the case of O=C(c1ccccc1)c1ccc2nc(-c3ccc(F)cc3)[nH]c2c1, the growth is reported as 74% (inactive). In the case of COc1ccc(N2N=C(c3ccc4c(c3)OCO4)CC2c2cccc(NC(=O)CCCNS(=O)(=O)c3ccc(F)cc3)c2)cc1 (stereo not given), the growth is reported as 83.5% (inactive). In the case of O=C1NC(=O)/C(=C/c2ccccc2OCc2cc3ccccc3nc2Cl)S1, the growth is reported as 81.7% (inactive). In the case of Cn1cc(-c2cc(N)n3nc(-c4c[nH]c5ccccc45)cc3n2)c2cc(Br)cnc21, the growth is reported as -34.6% (active). COc1cc(C2CC(c3cc(OC)c(OC)c(OC)c3)=Nc3c(N)nc(N)nc3N2)ccc1Oc1nc(NCCO)nc(N2CCOCC2)n1 (stereo not given) was tested, and the growth was 104% (inactive). In the case of Clc1cccc(Cl)c1/C=C/c1cc(/C=C/c2ccc(Br)cc2)c2ccccc2n1, the growth is reported as 98.2% (inactive). In the case of CCCCc1c(Nn2cnnn2)no[n+]1[O-], the growth is reported as 88.8% (inactive). C=C1CCC2C3(C)COC(c4cc(F)cc(F)c4)OC3CCC2(C)C1CC(O)C1=CCOC1=O (stereo not given) was tested, and the growth was 102% (inactive). In the case of C#CCOc1ccc(/C=N/Nc2nc(-c3ccc(F)cc3)cs2)cc1OC, the growth is reported as 88% (inactive). With COc1cc2c(c(OC)c1OC)C(=O)CC(c1cccc(NC(=O)c3cccc(NC(=O)[C@H](C)NC(=O)OC(C)(C)C)c3)c1)O2 (stereo not given in full) the growth was 91.9% (inactive).
